Assay results taken from PubChem BioAssay (Tox21).
Values without a mark were called inactive. Results filed as inconclusive are left out. A call without a number means that no potency is given here. Active and inactive are the calls of the source. Unless noted, the call rests on the fitted dose curve; in most records, active means well fitted curve in the direction sought with a large enough effect in the repeat runs; inconclusive means weak or mixed curves; inactive means no such curve, though single readings can be large; an effect the other way counts as inactive or inconclusive.

Columns and labels:
[1] = qHTS assay for small molecule agonists of the p53 signaling pathway (AID 651631; calls by dose curve; further: nearly all actives have a fitted effect of over 15% in size; further: potency means the concentration at half of the fitted maximal effect)
Method in brief: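 HCT-116 p53RE-bla reporter line, 16 h compound treatment at 37 °C, then fluorescence after 2 h with B/G FRET substrate.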

[2] = qHTS assay for small molecules that induce genotoxicity in human embryonic kidney cells expressing luciferase-tagged ATAD5 (AID 651632); further: nearly all actives have a fitted effect of over 15% in size
Method in brief: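 Genotoxicity read-out via ATAD5-luciferase: HEK293T cells, 16 hr compound incubation at 37C, Amplite detection.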

[3] = qHTS assay for small molecule agonists of the p53 signaling pathway - cell viability (AID 651633; calls by dose curve;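 further: p53RE-bla HCT reporter cells with a stable beta-lactamase p53 reporter; series mostly up to about 83 µM; nearly all actives have a fitted effect of over 30% in size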)
Method in brief: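 p53RE-bla cells were treated with compound for 16 hours at 37 C. Cytotoxicity was then measured as CellTiter-Glo luminescence after 30 min at room temperature.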

[4] = qHTS assay for small molecules that induce genotoxicity in human embryonic kidney cells expressing luciferase-tagged ATAD5 - cell viability (AID 651634; calls by dose curve; further: nearly all actives have a fitted effect of over 25% in size)
Method in brief: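 Live-cell protease activity (CellTiter-Fluor, fluorescence) indicates viability. HEK293T cells with luciferase-tagged ATAD5; 15.5 hr compound treatment at 37C.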

[5] = qHTS assay for small molecule disruptors of the mitochondrial membrane potential - cell viability (AID 720634; calls by dose curve;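 further: human HepG2 liver cancer cells; series mostly up to about 83 µM; nearly all actives have a fitted effect of over 20% in size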)
Method in brief: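 Human hepatoma HepG2 cells were treated for 1 hr with test chemicals, then given m-MPI dye and CellTiter-Glo. Cell viability reflects luminescence proportional to cellular ATP.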

[6] = qHTS assay for small molecule disruptors of the mitochondrial membrane potential (AID 720635); further: potency means the concentration at half of the fitted maximal effect
Method in brief: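 HepG2 cells exposed to compound 1 hr at 37C, then Mito-MPS dye 30 min. Ratio read of aggregate (540/590 nm) versus monomer (490/535 nm) fluorescence.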

[7] = qHTS assay to test for compound auto fluorescence at 590 nm (red) in HepG2 cells (AID 720674)
Method in brief: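 Fluorescence at 590 nm emission following 540 nm excitation was recorded from HepG2 wells one hour after compound transfer, with DMSO-only wells as vehicle and Rose Bengal sodium equivalency as the scale.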

[8] = qHTS assay to test for compound auto fluorescence at 535 nm (green) in HepG2 cells (AID 720675)
[9] = qHTS assay to test for compound auto fluorescence at 460 nm (blue) in HEK293 cells (AID 720678)
Method in brief: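 Cells were seeded and left to adhere for 4-5 hr at 37C. Compounds were then pin-transferred. After an overnight incubation at 37C under 5% CO2, intrinsic fluorescence at 405/460 nm was measured and referenced to triamterene.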

[10] = qHTS assay to test for compound auto fluorescence at 590 nm (red) in HEK293 cells (AID 720679)
Method in brief: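 Each well held 2,000 HEK293 cells in medium containing 10% dialyzed FBS. Following 4-5 hr attachment at 37C, 23 nL test compound or DMSO was added; plates sat overnight, and red fluorescence (540/590nm) was recorded.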

[11] = qHTS assay to test for compound auto fluorescence at 535 nm (green) in HEK293 cells (AID 720680)
[12] = qHTS assay to test for compound auto fluorescence at 460 nm (blue) in HEK293 cell free culture (AID 720681)
Method in brief: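 Compounds were added to cell-free DMEM with 10% FBS and fluorescence read directly. The blue channel used 405 nm excitation and 460 nm emission, with triamterene as the reference fluorophore.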

[13] = qHTS assay to test for compound auto fluorescence at 535 nm (green) in HEK293 cell free culture (AID 720682)
Method in brief: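 Steps: dispense DMEM/10% FBS into empty wells; pin in compound or DMSO; measure fluorescence at 485/535 nm. Values are fluorescein equivalents.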

[14] = qHTS assay to test for compound auto fluorescence at 590 nm (red) in HEK293 cell free culture (AID 720683)
Method in brief: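 Cell-free wells of DMEM with 10% FBS received compound, and intrinsic fluorescence was read at excitation/emission 540/590 nm. Values expressed as equivalence to Rose Bengal sodium.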

[15] = qHTS assay to test for compound auto fluorescence at 590 nm (red) in HepG2 cell free culture (AID 720684)
Method in brief: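 Compound was pinned into wells holding MEM with 10% FBS and no cells, and red fluorescence was read at Ex/Em 540/590 nm. Signal is expressed as auto fluorescence equivalency relative to Rose Bengal sodium.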

[16] = qHTS assay to test for compound auto fluorescence at 460 nm (blue) in HepG2 cell free culture (AID 720685)
Method in brief: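 Compound (23 nL) or DMSO pinned into cell-free MEM with 10% FBS; blue fluorescence read at 405/460 nm excitation/emission, expressed as auto-fluorescence equivalency to triamterene.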

[17] = qHTS assay to test for compound auto fluorescence at 535 nm (green) in HepG2 cell free culture (AID 720686)
[18] = qHTS assay to test for compound auto fluorescence at 460 nm (blue) in HepG2 cells (AID 720687)
Method in brief: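 HepG2 cells in MEM with 10% FBS, attached overnight at 37 C, were exposed to compound or DMSO for 1 hr at 37 C, 5% CO2. Blue fluorescence was read at 405/460 nm, with triamterene as reference fluorophore.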

[19] = target: Glucocorticoid receptor (Homo sapiens) (UniProt P04150); assay: qHTS assay to identify small molecule agonists of the glucocorticoid receptor (GR) signaling pathway (AID 720691; active means well fitted activation curve with a large enough effect in the signal ratio in the repeat runs, not every such curve was filed as active; the % refers to the signal ratio)
Method in brief: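 Beta-lactamase reporter activity, read as fluorescence intensity, was measured in GR-bla HeLa cells exposed to compounds for 18 h at 37 C and then loaded with LiveBLAzer B/G FRET substrate for 2 h at room temperature.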

[20] = target: Glucocorticoid receptor (Homo sapiens) (UniProt P04150); assay: qHTS assay to identify small molecule antagonists of the glucocorticoid receptor (GR) signaling pathway (AID 720692; active means well fitted inhibition curve with a large enough effect in the signal ratio in the repeat runs, not every such curve was filed as active; the % refers to the signal ratio)
Method in brief: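 Fluorescence from cleaved LiveBLAzer B/G FRET substrate reports GRE-driven beta-lactamase in HeLa cells; compounds are tested against 5 nM dexamethasone (final) over 18 h at 37 C, substrate incubation 2 h at room temperature.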

Chain of Glucocorticoid receptor (Homo sapiens) (P04150 whole entry, looked up): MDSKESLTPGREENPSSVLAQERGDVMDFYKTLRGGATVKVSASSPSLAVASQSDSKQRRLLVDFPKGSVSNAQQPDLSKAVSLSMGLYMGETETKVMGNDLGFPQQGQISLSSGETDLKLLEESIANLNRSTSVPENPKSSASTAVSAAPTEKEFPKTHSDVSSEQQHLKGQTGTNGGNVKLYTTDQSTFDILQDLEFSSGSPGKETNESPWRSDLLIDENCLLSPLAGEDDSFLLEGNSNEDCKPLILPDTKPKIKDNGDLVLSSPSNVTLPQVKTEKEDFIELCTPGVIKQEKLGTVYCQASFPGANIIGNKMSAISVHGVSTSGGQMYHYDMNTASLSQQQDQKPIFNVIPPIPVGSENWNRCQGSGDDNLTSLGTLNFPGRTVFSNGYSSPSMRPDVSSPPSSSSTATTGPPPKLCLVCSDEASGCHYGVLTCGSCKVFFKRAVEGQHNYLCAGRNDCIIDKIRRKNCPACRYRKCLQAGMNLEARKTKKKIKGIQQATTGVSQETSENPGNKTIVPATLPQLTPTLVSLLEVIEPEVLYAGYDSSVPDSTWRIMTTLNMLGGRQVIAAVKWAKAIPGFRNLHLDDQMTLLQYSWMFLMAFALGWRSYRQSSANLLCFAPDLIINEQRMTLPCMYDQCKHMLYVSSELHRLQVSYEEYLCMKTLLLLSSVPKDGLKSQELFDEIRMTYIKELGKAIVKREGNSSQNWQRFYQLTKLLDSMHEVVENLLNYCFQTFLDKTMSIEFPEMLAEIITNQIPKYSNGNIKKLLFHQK

What does the source list for `CN1CCN(C(=O)C2CCCCC2)CC1`?
Potency [1]: inactive; Potency [2]: inactive; outcome [3]: inactive; outcome [4]: inactive; outcome [5]: inactive; Potency [6]: inactive; outcome [7]: inactive; outcome [8]: inactive; outcome [9]: inactive; outcome [10]: inactive; outcome [11]: inactive; outcome [12]: inactive; outcome [13]: inactive; outcome [14]: inactive; outcome [15]: inactive; outcome [16]: inactive; outcome [17]: inactive; outcome [18]: inactive; Potency [19]: inactive; outcome [20]: inactive

Which Potency [1] does the source give for `O=CN1CCCCC1` here?
The Potency was “inactive”.

What about the Potency [2] of the same compound?
Its Potency is “inactive”.

What about the outcome [3] of the same compound?
The outcome was “inactive”.

What about the outcome [4] of the same compound?
The outcome was “inactive”.

And the outcome [5]?
Its outcome is “inactive”.

What about the Potency [6] of the same compound?
The Potency was “inactive”.

And the outcome [7]?
The outcome was “inactive”.

What about the outcome [8] of the same compound?
Its outcome is “inactive”.

What about the outcome [9] of the same compound?
The outcome was “inactive”.

What about the outcome [10] of the same compound?
Its outcome is “inactive”.

What about the outcome [11] of the same compound?
The outcome was “inactive”.

And the outcome [12]?
The outcome was “inactive”.

And the outcome [13]?
The outcome was “inactive”.

What about the outcome [15] of the same compound?
Its outcome is “inactive”.

What about the outcome [16] of the same compound?
Its outcome is “inactive”.

What about the outcome [17] of the same compound?
Its outcome is “inactive”.

What about the outcome [18] of the same compound?
Its outcome is “inactive”.

For `COc1cnc(NS(=O)(=O)c2ccc(N)cc2)nc1`, which Potency [1] is on record?
Its Potency is “inactive”.

What about the Potency [2] of the same compound?
The Potency was “inactive”.

And the outcome [3]?
The outcome was “inactive”.

What about the outcome [4] of the same compound?
Its outcome is “inactive”.

What about the outcome [5] of the same compound?
The outcome was “inactive”.

And the Potency [6]?
The Potency was “inactive”.

What about the fluorescence, relative to Rose Bengal [7] of the same compound?
The fluorescence, relative to Rose Bengal was -0.0895% [at 18.6 µM].

And the fluorescence, % of fluorescein control [8]?
The fluorescence, % of fluorescein control was -0.0734% [at 18.6 µM].

And the fluorescence, % of triamterene [9]?
The fluorescence, % of triamterene was 0.0096% [at 18.6 µM].

And the fluorescence, % of fluorescent control [10]?
Its fluorescence, % of fluorescent control is 0.0444% [at 18.6 µM].

What about the fluorescence, % of fluorescein [11] of the same compound?
Its fluorescence, % of fluorescein is -0.0702% [at 18.6 µM].

What about the fluorescence, % of fluorescent control [12] of the same compound?
The fluorescence, % of fluorescent control was 0.0732% [at 18.6 µM].

What about the activity change [13] of the same compound?
The activity change was -0.0115% [at 18.6 µM].

And the fluorescence, % of fluorescent control [14]?
Its fluorescence, % of fluorescent control is -0.0163% [at 18.6 µM].

And the fluorescence, % of Rose Bengal [15]?
Its fluorescence, % of Rose Bengal is 0.414% [at 18.6 µM].

What about the fluorescence, % of fluorescein control [17] of the same compound?
Its fluorescence, % of fluorescein control is 0.0043% [at 18.6 µM].

And the fluorescence, % of fluorescent control [18]?
The fluorescence, % of fluorescent control was 0.0082% [at 18.6 µM].

And the Potency [19]?
Its Potency is “inactive”.

And the outcome [20]?
The outcome was “inactive”.

Which Potency [1] does the source give for `O=C(c1ccccc1)c1cccc(O)c1` here?
Its Potency is “inactive”.

And the Potency [2]?
Its Potency is “inactive”.

What about the outcome [3] of the same compound?
Its outcome is “inactive”.

And the outcome [4]?
Its outcome is “inactive”.

What about the outcome [5] of the same compound?
The outcome was “inactive”.

What about the Potency [6] of the same compound?
The Potency was 27.7 µM (active).

And the outcome [7]?
Its outcome is “inactive”.

What about the outcome [8] of the same compound?
The outcome was “inactive”.

And the outcome [9]?
Its outcome is “inactive”.

What about the outcome [10] of the same compound?
Its outcome is “inactive”.

And the outcome [11]?
Its outcome is “inactive”.

What about the outcome [12] of the same compound?
Its outcome is “inactive”.

What about the outcome [13] of the same compound?
The outcome was “inactive”.

And the outcome [14]?
Its outcome is “inactive”.

And the outcome [15]?
Its outcome is “inactive”.

And the outcome [17]?
Its outcome is “inactive”.

What about the outcome [18] of the same compound?
Its outcome is “inactive”.

For `CC(CN1CC(=O)NC(=O)C1)N1CC(=O)NC(=O)C1` (stereo not drawn), which Potency [1] is on record?
Its Potency is 11.9 µM (active).

And the Potency [2]?
Its Potency is “inactive”.

And the outcome [3]?
Its outcome is “inactive”.

And the outcome [4]?
Its outcome is “inactive”.

And the outcome [5]?
The outcome was “inactive”.

What about the Potency [6] of the same compound?
Its Potency is “inactive”.

And the outcome [7]?
The outcome was “inactive”.

And the outcome [8]?
The outcome was “inactive”.

And the outcome [9]?
Its outcome is “inactive”.

What about the outcome [10] of the same compound?
The outcome was “inactive”.

And the outcome [11]?
The outcome was “inactive”.

And the outcome [12]?
The outcome was “inactive”.

What about the outcome [13] of the same compound?
The outcome was “inactive”.

And the outcome [14]?
Its outcome is “inactive”.

And the outcome [15]?
The outcome was “inactive”.

What about the outcome [16] of the same compound?
Its outcome is “inactive”.

What about the outcome [17] of the same compound?
The outcome was “inactive”.

What about the outcome [18] of the same compound?
Its outcome is “inactive”.

What does the source list for `C/C(Cl)=C/CCl`?
Potency [1]: inactive; Potency [2]: inactive; outcome [3]: inactive; outcome [4]: inactive; outcome [5]: inactive; Potency [6]: inactive; outcome [7]: inactive; outcome [8]: inactive; outcome [9]: inactive; outcome [10]: inactive; outcome [11]: inactive; outcome [12]: inactive; outcome [13]: inactive; outcome [14]: inactive; outcome [15]: inactive; outcome [16]: inactive; outcome [17]: inactive; outcome [18]: inactive

For `COC(=O)c1ccc(C(=O)O)cc1`, which Potency [1] is on record?
The Potency was “inactive”.

And the Potency [2]?
Its Potency is “inactive”.

What about the outcome [3] of the same compound?
Its outcome is “inactive”.

What about the outcome [4] of the same compound?
The outcome was “inactive”.

What about the outcome [5] of the same compound?
Its outcome is “inactive”.

And the Potency [6]?
The Potency was “inactive”.

What about the outcome [7] of the same compound?
Its outcome is “inactive”.

And the outcome [8]?
Its outcome is “inactive”.

What about the outcome [9] of the same compound?
Its outcome is “inactive”.

And the outcome [10]?
The outcome was “inactive”.

What about the outcome [11] of the same compound?
Its outcome is “inactive”.

What about the outcome [12] of the same compound?
The outcome was “inactive”.

What about the outcome [13] of the same compound?
The outcome was “inactive”.

And the outcome [15]?
The outcome was “inactive”.

And the outcome [16]?
Its outcome is “inactive”.

What about the outcome [17] of the same compound?
The outcome was “inactive”.

And the outcome [18]?
Its outcome is “inactive”.

What about the Potency [19] of the same compound?
The Potency was “inactive”.

And the outcome [20]?
Its outcome is “inactive”.
